# According to the supplement of paper PMC11624193, “Coupling cellular drug-target engagement to downstream pharmacology with CeTEAM” (Nature Communications, 2024):
# A number with no mark means an inactive call.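 Rule for the calls: active = log2 fold change beyond 2 SD from the library mean after excluding viability outliers; inactive = within 2 SD.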
# Target: PARP1 L713F-nLuc biosensor (HCT116) (UniProt P09874)
# Experiment: PARP1 L713F-nLuc/akaLuc ratio relative to DMSO control (biosensor stabilization) (fold change); higher = more PARP1 biosensor stabilization (target engagement / stabilizer), active = hit call of the paper
# Settings: stock concentration (mM; final µM = stock mM x 1): 10; 24 h
# PARP1 L713F-nLuc biosensor (HCT116), sequence (P09874 whole entry L713F, looked up): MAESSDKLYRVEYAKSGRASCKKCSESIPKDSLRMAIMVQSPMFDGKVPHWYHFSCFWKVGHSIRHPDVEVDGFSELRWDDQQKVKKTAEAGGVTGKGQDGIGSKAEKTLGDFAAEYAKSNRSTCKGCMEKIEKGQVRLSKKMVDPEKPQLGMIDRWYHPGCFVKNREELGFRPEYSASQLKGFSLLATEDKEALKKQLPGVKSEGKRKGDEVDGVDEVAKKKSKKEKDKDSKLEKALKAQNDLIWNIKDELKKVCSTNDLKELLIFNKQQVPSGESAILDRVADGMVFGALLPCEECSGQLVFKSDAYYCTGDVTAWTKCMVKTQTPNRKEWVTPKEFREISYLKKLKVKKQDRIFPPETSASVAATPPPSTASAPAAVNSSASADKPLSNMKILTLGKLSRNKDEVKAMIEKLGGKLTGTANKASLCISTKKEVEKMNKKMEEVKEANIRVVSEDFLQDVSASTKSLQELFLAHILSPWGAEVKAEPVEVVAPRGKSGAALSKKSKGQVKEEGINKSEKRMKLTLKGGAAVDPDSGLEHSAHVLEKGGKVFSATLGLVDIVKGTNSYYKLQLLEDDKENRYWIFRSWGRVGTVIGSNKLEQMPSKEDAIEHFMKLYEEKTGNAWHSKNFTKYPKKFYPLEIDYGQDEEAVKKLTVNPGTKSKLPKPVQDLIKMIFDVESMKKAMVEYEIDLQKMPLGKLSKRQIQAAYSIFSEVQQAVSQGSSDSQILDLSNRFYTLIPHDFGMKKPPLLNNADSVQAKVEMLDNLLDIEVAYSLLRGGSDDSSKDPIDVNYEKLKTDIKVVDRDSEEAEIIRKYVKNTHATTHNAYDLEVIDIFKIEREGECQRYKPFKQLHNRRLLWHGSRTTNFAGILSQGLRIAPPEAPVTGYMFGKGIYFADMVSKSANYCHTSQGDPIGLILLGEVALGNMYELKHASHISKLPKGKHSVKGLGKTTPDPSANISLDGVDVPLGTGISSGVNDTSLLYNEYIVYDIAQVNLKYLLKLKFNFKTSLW
row,SMILES,PARP1 L713F-nLuc/akaLuc ratio
1,CN1CCN(c2ccc(Nc3ncc4cc(C#N)c(=O)n(C5CCCC5)c4n3)cc2)CC1,0.701
2,CC(=O)Nc1cc(Oc2ccc3c(nc(Nc4ccc(F)cc4F)n3C)c2C)ccn1,0.89
3,CC/C(=C(\c1ccc(O)cc1)c1ccc(OCCN(C)C)cc1)c1ccccc1 [4-Hydroxytamoxifen],0.97
4,CN(C)C[C@@H]1CCn2cc(c3ccccc32)C2=C(C(=O)NC2=O)c2cn(c3ccccc23)CCO1,0.636
5,NC(=O)[C@@H]1CCCc2c1[nH]c1ccc(Cl)cc21 [(R)-Selisistat],0.592
6,Cc1cc(Nc2ccc(NC(=O)c3ccc(Nc4ccnc5ccccc45)cc3)cc2)nc(N)n1,1.38
7,CS(=O)(=O)N1CCN(Cc2cc3nc(-c4cccc5[nH]ncc45)nc(N4CCOCC4)c3s2)CC1 [Pictilisib (GDC-0941)],0.659
8,CCN(C(=O)c1ccccc1OC)c1cc2c(cc1N1CCNC[C@H]1C)n(C)c(=O)n2C,0.597
9,CCCC(CCC)C(=O)O [Valproic acid],1.52
10,Nc1nc(=S)c2[nH]cnc2[nH]1 [6-Thioguanine],1.43
11,"C=CC(=O)Nc1cccc(Nc2nc(Nc3ccc(OCCOC)cc3)ncc2F)c1 [Spebrutinib (CC-292, AVL-292)]",0.464
12,C[C@@H]1CCN(C(=O)CC#N)C[C@@H]1N(C)c1ncnc2[nH]ccc12 [Tofacitinib],0.723
13,Cn1c(Nc2ccc(C(F)(F)F)cc2)nc2cc(Oc3ccnc(-c4ncc(C(F)(F)F)[nH]4)c3)ccc21,0.546
